Test results taken from PubChem BioAssay (NCI).
Compounds without any hit were thinned out: in the full panel of roughly 79,000, 15% have a hit. Calls of active or inactive are those of the source. Cut-off read from the data, not from the text of the source: active = growth inhibition above about 70%; inactive = the rest.

Tests used:
[1] = NCI Yeast Anticancer Drug Screen. Data for the rad50 strain (AID 155);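 note: 0% = growth of vehicle-only cultures of the same strain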; settings: S. cerevisiae rad50 strain growth inhibition; at 50.0 µM; stronger effect = higher value
In short: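 Vehicle-treated cultures provide the reference for the growth inhibition reported for compound-exposed, repair-deficient yeast.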

[2] = NCI Yeast Anticancer Drug Screen. Data for the mec2-1 strain (AID 157); settings: S. cerevisiae mec2-1 strain, at 50.0 µM, stronger effect = higher value
In short: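 Strain: mec2-1 (DNA repair/cell cycle alteration). Compound exposure, then growth measured; inhibition expressed relative to vehicle.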

[3] = NCI Yeast Anticancer Drug Screen. Data for the sgs1 mgt1 strain (AID 161);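 note: 0% = growth of cultures given vehicle only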; settings: S. cerevisiae sgs1 mgt1 strain, at 50.0 µM, stronger effect = higher value
In short: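 Read-out: growth inhibition vs vehicle controls. Cells: mutant yeast strain deficient in DNA damage repair.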

[4] = NCI Yeast Anticancer Drug Screen. Data for the cln2 rad14 strain (AID 165);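 note: 0% = growth equal to vehicle treated cultures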; settings: S. cerevisiae cln2 rad14 strain, at 50.0 µM, stronger effect = higher value
In short: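 Compounds are applied to the cln2 rad14 yeast strain, and growth is then compared with that of vehicle-treated cultures to give inhibition.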

[5] = NCI Yeast Anticancer Drug Screen. Data for the bub3 strain (AID 167); settings: S. cerevisiae bub3 mutant strain, at 50.0 µM, stronger effect = higher value
In short: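 Mutant yeast screening strain plus compound; vehicle-treated cultures serve as the 0% inhibition reference.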

[6] = NCI Yeast Anticancer Drug Screen. Data for the mlh1 rad18 strain (AID 175); settings: S. cerevisiae mlh1 rad18 strain growth inhibition; at 50.0 µM; stronger effect = higher value
In short: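 Read-out is yeast growth inhibition, calculated against vehicle-only controls. The compound was applied to a strain engineered with DNA damage repair alterations.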

Measured: growth inhibition

O=C1CSC(=S)N1Nc1ccccc1
inactive: [1] 2.45% | [2] -22.2% | [3] 22.2% | [4] 3.15% | [5] -15.8% | [6] -10.1%

O=C(NC1CCCCC1)c1cccnc1
inactive: [1] -11.4% | [2] -2.2% | [3] -17.1% | [4] -10.9% | [5] -14.5% | [6] -13.5%

COc1cccc(/S(C)=N/S(=O)(=O)c2ccc(C)cc2)c1 (stereo unspecified)
inactive: [1] -11.2% | [2] -7.15% | [3] 2.8% | [4] -6.65% | [5] -8.65% | [6] 8.5%

CCC1(CC)OC(=O)C(=O)N1N(C)C
inactive: [1] -16.9% | [2] -0.8% | [3] -13.9% | [4] -15.2% | [5] -10.9% | [6] -13.7%

N#CC(=Nc1ccc2ccccc2c1)C1=C(O)c2ccccc2C1=O
inactive: [1] 15.8% | [2] -3.2% | [3] 0.2% | [4] -30.4% | [5] 10.2% | [6] 11.8%

COc1cccc(NC(=O)CC(=O)Nc2cccc(OC)c2)c1
inactive: [1] -5.05% | [2] 3.6% | [3] -8.4% | [4] -32.1% | [5] 10.1% | [6] -18.7%

O=C1CC2CCCCC2CC1c1ccccc1 (stereo unspecified)
inactive: [1] 6.35% | [2] -0.4% | [3] -4.55% | [4] -22.6% | [5] -22.5% | [6] -12.2%

O=C1OCCOCCOCCOCCOCCOCCOC(=O)c2cccc1n2
inactive: [1] 28.9% | [2] -0.7% | [3] 7% | [4] 13.3% | [5] -0.35% | [6] 9.6%

CC1(C)OC[C@@H](N)[C@@H](O)CO1
inactive: [1] -9.35% | [2] 12.6% | [3] 0.05% | [4] -31.9% | [5] 0.55% | [6] 1.95%

CC(=O)NCCCOc1ccc(N)cc1
inactive: [1] -3.7% | [2] 4.05% | [3] -0.4% | [4] -27.1% | [5] -2.3% | [6] -11.9%

Cc1cc2c(C(C)C)c(O)c(O)c(C=Nc3ccc(N=Nc4ccccc4)cc3)c2c(O)c1-c1c(C)cc2c(C(C)C)c(O)c(O)c(C=Nc3ccc(N=Nc4ccccc4)cc3)c2c1O
inactive: [1] -4.7% | [2] 0.4% | [3] -6.3% | [4] -21.8% | [5] -3.35% | [6] -4.65%

CC1=C(C(=O)Nc2cccc3c2C(=O)NC3=O)CC(C(=O)Nc2cccc3c2C(=O)NC3=O)=C(C)N1
inactive: [1] -51% | [2] -18.6% | [3] -6.15% | [4] -25.8% | [5] -10.9% | [6] -25.8%

OCc1c(CO)c(C(F)(F)F)n2c1CCC2
inactive: [1] 9.9% | [2] -4.1% | [3] 9.15% | [4] -14.3% | [5] 9.65% | [6] 2.55%

COc1ccc(/C=C2\CCN(C(C)=O)C2=O)cc1
inactive: [1] 2.35% | [2] -2.65% | [3] -7.8% | [4] 2.6% | [5] 3.25% | [6] -10.7%

O=[N+]([O-])c1ccc(N=C/C=C\Nc2ccc([N+](=O)[O-])cc2)cc1
inactive: [1] 6.8% | [2] 14.8% | [3] 11.2% | [4] -13.4% | [5] 6.85% | [6] 14.8%

NNC(=S)N/N=C\c1ccnc2ccccc12
inactive: [1] 9.05% | [2] 2.85% | [3] 36.6% | [4] 28.7% | [5] 30.2% | [6] 23.4%

CC1CN(Cc2ccccc2)C(=O)C1=O (stereo unspecified)
inactive: [1] -20.4% | [2] 17.1% | [3] -21.3% | [4] -12.7% | [5] -9.8% | [6] -11.9%

COc1cccc(OC)c1/C=C1\N=C(c2ccccc2)OC1=O
inactive: [1] -1.4% | [2] -1.4% | [3] 2.55% | [4] -56.9% | [5] 5.55% | [6] -9.25%

ClCCCCCc1c2nc(c(CCCCCCl)c3ccc([nH]3)c(CCCCCCl)c3ccc([nH]3)c(CCCCCCl)c3nc1C=C3)C=C2
inactive: [1] -14.2% | [2] -19.1% | [3] -20.6% | [4] 3.75% | [5] 4.9% | [6] -47.4%

O=C(Nc1ccccc1Br)c1cccc([N+](=O)[O-])c1O
inactive: [1] 37.5% | [2] 35.2% | [3] 45.5% | [4] 38.2% | [5] 29.4% | [6] 37.1%

OCCOCCNc1ncnc2cc(Cl)ccc12
inactive: [1] -12.4% | [2] -14.7% | [3] 5.25% | [4] -14.2% | [5] 7.2% | [6] 4.2%

COc1coc(/C=C/C(=O)c2ccc(O)c(O)c2)cc1=O
inactive: [1] -11.9% | [2] 12.7% | [3] 10.3% | [4] -11.8% | [5] -6.25% | [6] -32.5%

O=C(N(CCc1ccc(O)cc1)Cc1ccc2c(c1)OCO2)C(F)(F)F
active: [1] 98% | [2] 96.8% | [3] 92.4% | [4] 92.4% | [5] 97.2% | [6] 98.6%

CCOC(=O)C(NC(=O)CC)(Nc1ccccc1OC)C(F)(F)F (stereo unspecified)
inactive: [1] -40.9% | [2] -28.6% | [3] -28.6% | [4] -17.3% | [5] -25.2% | [6] -31.5%

CC1SCC(C)(C)NC1=O (stereo unspecified)
inactive: [1] 3.85% | [2] 5.15% | [3] -3.95% | [4] -8.5% | [5] 5.7% | [6] 0.55%

Nc1ccn(CC(=O)c2ccc(Cl)s2)c(=O)n1
inactive: [1] -1% | [2] 10.8% | [3] 6.9% | [4] -5.1% | [5] 2.15% | [6] 6.3%

O=C(O)c1ccc(-c2nn[nH]n2)cc1
inactive: [1] -0.85% | [2] -10.1% | [3] -4% | [4] -11.8% | [5] -18.9% | [6] -15.2%

CCc1ccccc1NC(=O)Nc1ccc(C(=O)O)c(O)c1
inactive: [1] 33.6% | [2] 10.2% | [3] 27.4% | [4] 21.4% | [5] 29.8% | [6] 26.4%

Cc1csc2nc(-c3ccccc3)[nH]c(=S)c12
inactive: [1] 5.5% | [2] 6.4% | [3] 10.9% | [4] -22.8% | [5] -4.8% | [6] 6.75%

COc1ccc2c(-c3cc4ccccc4o3)cc(=O)oc2c1
inactive: [1] -6.4% | [2] -16.9% | [3] -21.3% | [4] 2% | [5] 3% | [6] -31.9%

Cc1cc(C)cc(C(=O)N=C(c2ccncc2)c2nc(-c3ccccc3)oc2O)c1
inactive: [1] -3.3% | [2] 13.9% | [3] -16.6% | [4] -12.4% | [5] 3.15% | [6] -1.3%

O=c1cc(CC(O)(C(F)(F)Cl)C(F)(F)Cl)[nH]n1-c1ccccc1
inactive: [1] -27.9% | [2] 4.05% | [3] -7.75% | [4] 11.4% | [5] -22.1% | [6] -5.65%

CCNC(=S)Nc1ccc(OCC)cc1
inactive: [1] 14.2% | [2] 24.3% | [3] 31.4% | [4] -18.1% | [5] 33.9% | [6] 16.4%

CCNCCNC(=O)c1ccc(I)cc1
inactive: [1] -33.9% | [2] -7.2% | [3] -4.2% | [4] 6.65% | [5] -14.8% | [6] -10.8%

CC1CC(c2ccccc2)(c2ccccc2)CN1C (stereo unspecified)
inactive: [1] -16.1% | [2] 9.4% | [3] 6.55% | [4] -45.3% | [5] 15.2% | [6] 8.5%

NC1=C(O)c2cccc3cccc(c23)C1=O
inactive: [1] 9.95% | [2] 12.2% | [3] 11.8% | [4] 2.35% | [5] 9.45% | [6] 16.4%
